Screening data deposited in PubChem BioAssay by The Scripps Research Institute Molecular Screening Center.
The list is not random: actives were taken first. Their share in the collection is about 1.1%.
MsrA act – bovine methionine sulfoxide reductase A activation; 360,000 tested, 0.3% active; AID 602163; purified bovine MsrA, absorbance read-out; activation, % at 10.6 µM; in the data active means activation above about 7.5%
MsrA inhibitor – bovine MsrA inhibition | inhibition, % at 15.5 µM | 360,000 tested, 0.75% active | AID 651718 | purified bovine MsrA, absorbance read-out
PKA-R1A activ – PKA-R1A complex activation; P00514+P68181; PKA-R1A dissociation, Cy5-IP20 fluorescence polarization; scaled: DMSO 0%, 113 µM cGMP 100%; activation, % at 11.4 µM; 340,000 tested, 0.083% active;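 active means percent activation above the mean of all tested compounds plus 3 SD, cut at about 19% in these data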;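 further: higher means more PKAc released from R1A so a rise in polarization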
PKA-R2B act – PKA-R2B complex activation | P22694+P31323 | PKA-R2B holoenzyme dissociation, Cy5-IP20 fluorescence polarization; R2B truncated from residue 108, S112A mutant; 0% DMSO only, 100% 113 µM cGMP | activation, % at 11.4 µM | 340,000 tested, 0.079% active;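 active means activation above a cutoff set at the mean over all compounds plus 3 SD, cut at about 18% in these data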;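 further: higher means more holoenzyme dissociation and a rise in polarization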
Target sequence (P31323 whole entry, looked up, other chains not shown, the tested form may be a part): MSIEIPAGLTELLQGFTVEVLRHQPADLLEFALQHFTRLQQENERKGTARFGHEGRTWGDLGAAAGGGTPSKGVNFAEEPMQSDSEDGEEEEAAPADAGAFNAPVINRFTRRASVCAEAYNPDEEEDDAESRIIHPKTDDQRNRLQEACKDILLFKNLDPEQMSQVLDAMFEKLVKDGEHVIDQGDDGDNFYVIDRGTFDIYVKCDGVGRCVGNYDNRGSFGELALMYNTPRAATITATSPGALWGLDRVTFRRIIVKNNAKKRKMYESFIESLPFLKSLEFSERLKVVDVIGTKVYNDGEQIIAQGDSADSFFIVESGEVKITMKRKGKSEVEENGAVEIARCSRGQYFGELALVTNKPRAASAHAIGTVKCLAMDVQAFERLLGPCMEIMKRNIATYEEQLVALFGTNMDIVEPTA
MsrA conf – bovine MsrA inhibition, confirmed | inhibition, % at 15.5 µM | purified bovine MsrA, absorbance read-out | 2,300 tested, 41% active | AID 651822 | shares compounds with MsrA inhibitor;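 further: coupled to thioredoxin reductase with NADPH and selenocystamine and DMSO as substrate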
A number is an active result; . = inactive; / = no result shown. Unless noted, no stated cut-off is given here; in the data, active means inhibition above about 4.5%; inactive means the rest.

SMILES | MsrA act | MsrA inhibitor | PKA-R1A activ | PKA-R2B act | MsrA conf
CCCc1nnc(NC(=O)c2ccncc2)s1 | . | . | . | . | /
COc1cccc(C2=CC(c3cccc(OC)c3OC)n3nnnc3N2)c1 (centres undefined) | . | 14 | . | . | 9.3
COc1ccc(/C=C(\NC(=O)c2ccccc2)C(=O)N/N=C/c2ccncc2)cc1 | . | 5.0 | . | . | 6.0
CCCCCCCCN1C(=O)[C@@H](CC(=O)NCc2cccc3ccccc23)C[C@@]2(C(=O)OC)C1=C[C@H](C(C)(C)C)O[C@@H]2C | / | . | / | / | /
O=C(O)c1cccc2c1-c1ccc([N+](=O)[O-])cc1C2=O | . | . | . | . | /
CN1/C(=C/C(=O)C2CCC2)Sc2ccccc21 | . | 8.3 | . | . | 5.9
Cc1cc(C(=O)N/N=C/C=C/c2ccc([N+](=O)[O-])cc2)n[nH]1 | . | 7.6 | . | . | 7.9
COc1ccc(/C=N/N=C2/NC(=O)C(CC(=O)O)S2)cc1OCc1ccc(Cl)cc1Cl (centres undefined) | . | . | . | . | /
N#CC1=C(N)Oc2ccc3ccccc3c2C1c1cccnc1 (centres undefined) | . | 6.6 | . | . | .
O=C(Nc1ccc([N+](=O)[O-])cn1)c1cccnc1 | . | . | . | . | /
Cc1cc(C(=O)N/N=C/C=C/c2ccccc2)c(C)o1 | . | 4.7 | . | . | .
COc1cc2c(c(OC)c1OC)C1(CCCCC1)CC2NC(=O)c1ccncc1 (centres undefined) | / | . | / | / | /
Cc1ccc(S(=O)(=O)N2CCN(C(=O)c3ccc(N4CCC(C)CC4)c([N+](=O)[O-])c3)CC2)cc1 | . | . | . | . | /
Cn1c(SCc2ccccc2)nc(C(F)(F)F)cc1=O | . | . | . | . | /
Nc1ccc(-c2nnnn2-c2ccc(N)cc2)cc1 | . | . | . | . | /
